# Source: PubChem BioAssay (NCI)
# About 83,000 compounds went through this panel and 20% of them were active in at least one assay; those are over-represented in the sample as a whole.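 Negative percent growth values reflect cell death: -40 means 40% of the cells present at the start died, and -100 means all died.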 Activity calls are given as the source filed them. Rule for the calls: active = growth percent below 10; inactive = the rest.
# System: MDA-MB-468 breast
# Experiment: NCI-60 one-dose screen, 48 h (100 = growth as untreated, 0 = no growth, -100 = all killed)
# Conditions: 10 µM unless noted
row,SMILES,growth
1,[Ag].[Ag].[NH-]S(=O)(=O)c1ccc(N=Nc2cc(N=Nc3ccc(S([NH-])(=O)=O)cc3)c3c(NC(=O)C(Cl)Cl)cccc3c2OC(=O)C(Cl)Cl)cc1.[c-]1nccs1.[c-]1nccs1,61.4% (inactive)
2,O=C(CS)Nc1ccc2ccccc2c1,108% (inactive)
3,C/C(=N/Nc1nc2ccccc2n1C)c1ccccn1,-41.9% (active)
4,N/C(=N\N=C\c1ccc2c(c1)OCO2)N/N=C\c1ccc2c(c1)OCO2,98.9% (inactive)
5,C/C(=C\C(=O)c1ccc(Cl)cc1)c1ccc(Cl)cc1,5.65% (active)
6,COC(=O)c1ccc(NC2=C(Cl)C(=O)c3nc(C)ccc3C2=O)cc1,56% (inactive)
7,Cc1ccc(OCc2occc2C(=O)N2CCOCC2)cc1,103% (inactive)
8,COc1cccc(C2C(C#N)=C(N)Oc3cc(OC)ccc32)c1 (stereo not given),41.4% (inactive)
9,COc1ccc(/C=C(/C(=O)n2cnnn2)c2cc(OC)c(OC)c(OC)c2)cc1,13.6% (inactive)
10,O=C(Nc1ccc(N2CCNCC2)cc1)c1[nH]ncc1Nc1cc(Oc2ccccc2)ncn1,34.6% (inactive)
11,O=S(=O)(O)c1ccc(N=NSc2ccc3ccccc3c2)cc1,108% (inactive)
12,COc1ccc(C2=NN(C=O)C(c3cccc(Nc4ccnc5cc(Cl)ccc45)c3)C2)cc1 (stereo not given),-3.92% (active)
13,O=C1N=C(N2CCOCC2)S/C1=C\c1cn(-c2ccccc2)nc1-c1ccccc1,83.3% (inactive)
14,O=C(CCc1nnc2sc(Cc3ccccc3Cl)nn12)c1nc2ccccc2[nH]1,84.5% (inactive)
15,CCN(CC)c1cc2oc3cc(N)cc(=N)c-3nc2cc1C,38.3% (inactive)
16,CN(CCC#N)c1ccc(/C=C(\C#N)c2cccc(C(F)(F)F)c2)cc1,23.4% (inactive)
17,CN(C)CCC(CCN(C)C)(C(=O)O)c1ccccc1,102% (inactive)
18,O=C(N/N=C/c1ccc(Br)s1)c1[nH]c2ccc(Br)cc2c1-c1ccccc1,-5.18% (active)
19,O=C(Cc1ccc([N+](=O)[O-])cc1)Oc1ccccc1,113% (inactive)
20,COc1ccc(NC2=C(I)C(=O)c3ncccc3C2=O)cc1,-58% (active)

row,SMILES,growth
1,CCOC(=O)/C(=C(\C)N)C1CC(=O)NC1=O (stereo not given),92.3% (inactive)
2,O=C(Nc1ccccc1O)c1ccc(NS(=O)(=O)c2cccc3cccnc23)cc1,49.8% (inactive)
3,S=C(Nc1ccc(-c2nc(N3CCOCC3)c3cccn3n2)cc1)Nc1cccnc1,34.8% (inactive)
4,Cn1c2ccccc2c2nnc(NCCCCO)nc21,95.8% (inactive)
5,C=C1C(=O)O[C@H]2[C@H]1CC/C(COC(=O)/C=C\C(=O)NCc1ccc(Cn3c(=O)sn(-c4ccc(Cl)cc4)c3=O)cc1)=C\CC[C@@]1(C)O[C@@H]21,-83.5% (active)
6,CC(=O)Nc1ccc(C(=O)/C=C/c2ccccc2)cc1,90.8% (inactive)
7,Cc1c(C(N)=O)sc2c1c(=O)n(Cc1ccccc1)c1nnc(S(=O)(=O)CC(=O)Nc3ccc(Cl)cc3)n21,33.2% (inactive)
8,CC(C)=C(NC(=O)c1ccccc1)C(=O)O,88.5% (inactive)
9,COc1cc(/C=C/C(=O)c2c(-c3ccc(Cl)cc3)nc3sc(C)nn23)cc(OC)c1OC,65.7% (inactive)
10,COc1ccc2cc1Oc1ccc(cc1)C[C@H]1c3c(cc4c(c3Oc3cc5c(cc3OC)CCN(C)[C@@H]5C2)OCO4)CCN1C,7.08% (active)
11,COC(=O)CNS(=O)(=O)c1ccc2c(c1)Cc1cc(S(=O)(=O)NCC(=O)OC)ccc1-2,84.9% (inactive)
12,O=C(/C=C\c1ccc2c(c1)OCO2)/C=C/c1ccc2c(c1)OCO2,20.3% (inactive)
13,O=C(N/N=C/c1ccc(O)cc1O)c1ccc(Nc2ccnc(C(F)(F)F)c2)cc1,29.5% (inactive)
14,CN1CCN(Cc2ccc(NC(=O)c3cncc(C#Cc4cnc5ccc(OCC(F)F)nn45)c3)cc2C(F)(F)F)CC1,-65.5% (active)
15,CC(=O)c1nn(-c2ccccc2)/c(=N/N=Cc2cn(-c3ccccc3)nc2-c2cc3ccccc3oc2=O)s1,103% (inactive)
16,Cc1ccc(NC(=O)N[C@@H](Cc2cc(F)cc(F)c2)C(=O)NC2C(=O)N3C[C@H](O)C[C@H]3C(=O)N3CCCC[C@H]3C(=O)N[C@@H](CO)C(=O)N3C[C@H](C)C[C@H]3C(=O)O[C@H]2C)c(F)c1 (stereo not given in full),-2.72% (active)
17,COc1ccccc1C(C[N+](=O)[O-])c1c(-c2ccccc2)[nH]c2cc(C)ccc12 (stereo not given),44.4% (inactive)
18,COc1ccc(CC(=O)Nc2nn3c(-c4cc(C(F)(F)F)cc(C(F)(F)F)c4)nnc3s2)cc1,48.4% (inactive)
19,NC(CCl)=NCC12CC3CC(CC(C3)C1)C2,-31.3% (active)
20,NC(=O)N/N=C/c1ccc(Br)o1,109% (inactive)
